# In the library only some 5.5% were active in any assay of this set; here they are far more common.
# VP16 counter: Gal4-VP16 reporter inhibition counter-screen; AID 2546; Drosophila S2 Gal4-VP16 UAS-luciferase, luminescence, 20 h; Potency, µM (highest dose often 53.6 µM), inactives show at the top dose activity, negative = inhibition, hits mostly inhibitors; 310,000 compounds, 3.5% hits;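 further: Gal4-VP16 expression switched on by copper sulfate through the metallothionein promoter; on the % scale 0 is the no-effect control and ±100 the full control effect; nearly all actives have a fitted effect of over 50% in size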
# RORg inh: ROR gamma (mouse) transcription inhibition; P51450; Drosophila S2 Gal4-RORgamma UAS-luciferase reporter, 20 h; Potency, µM (titrated, usually from 53.6 µM), for the others: at the highest dose activity change, negative = inhibition, actives largely listed as inhibitors; 310,000 compounds, 5.4% hits; further: on the % scale 0 is the no-effect control and ±100 the full control effect; nearly all actives have a fitted effect of over 60% in size
# Target sequence (P51450 whole entry, looked up, the tested form may be a part): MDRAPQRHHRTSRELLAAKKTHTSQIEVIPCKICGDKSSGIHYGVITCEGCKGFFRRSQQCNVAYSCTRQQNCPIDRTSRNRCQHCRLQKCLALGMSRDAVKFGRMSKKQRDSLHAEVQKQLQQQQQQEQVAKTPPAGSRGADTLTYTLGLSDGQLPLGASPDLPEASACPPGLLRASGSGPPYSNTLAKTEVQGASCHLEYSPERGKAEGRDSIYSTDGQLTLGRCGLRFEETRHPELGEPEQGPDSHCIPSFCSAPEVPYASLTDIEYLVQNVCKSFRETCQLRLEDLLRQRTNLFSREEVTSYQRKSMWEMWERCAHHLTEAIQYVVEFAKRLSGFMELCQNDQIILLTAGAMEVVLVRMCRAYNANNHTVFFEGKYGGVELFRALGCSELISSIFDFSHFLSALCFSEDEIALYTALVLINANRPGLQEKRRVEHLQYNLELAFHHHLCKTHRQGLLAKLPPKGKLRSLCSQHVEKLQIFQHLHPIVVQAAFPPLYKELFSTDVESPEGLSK
#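 Drosophila S2 cells stably expressing Gal4-DBD/mouse RORγ fusion under metallothionein promoter plus UAS-luciferase; compound 1 h, then 700 uM CuSO4 induction for 20 h at ambient temperature; inhibition read as reduced luminescence.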
# Mito fusion yeast: mitochondrial division inhibition or fusion activation. 320,000 compounds, 0.23% hits. S. cerevisiae fusion-defective mutant growth rescue, CellTiterGlo 48 h. Potency, µM (top dose mostly 46.1 µM), for inactives: at the highest dose growth rescue (activation), actives largely listed as activators; further: % of control where 0% means no effect; nearly all actives have a fitted effect of over 45% in size
#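 Read-out: ATP-based luminescence (CellTiterGlo, 10 min ambient) reporting growth of fusion-defective ts yeast after 48 hours at 37C on glycerol/ethanol YPEG medium in the presence of compound.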
# a7 integrin act: integrin-mediated muscular dystrophy alleviation activation; alpha7betagal myoblasts, beta-gal FDG fluorescence, 48 h; Potency, µM (doses to about 38.3 µM), for inactives: at the top dose activation, actives largely listed as activators; AID 624291; 350,000 compounds, 0.064% hits;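 further: 100% = response of the positive control SU9516; nearly all actives have a fitted effect of over 60% in size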
#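 alpha7betagal+/- myoblasts (passage 13, 250/well) treated 48 h at 37C with compounds at 1:260 dilution of DMSO stock. Lysed, then beta-galactosidase activity read as FDG fluorescence (ex 480/em 540) after 30 min, with pre-read for autofluorescence.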
# uPA surface inh: blocks generation of uPA at the cell surface | cell surface uPA generation assay, qHTS | Potency, µM (doses to about 38.3 µM), for the others: at the top dose activity change, negative = inhibition, actives largely listed as inhibitors | 330,000 compounds, 0.31% hits; active means well fitted inhibition curve with a large enough effect; inconclusive means small, poorly fitted or top-dose-only effect; inactive means no such curve, though single readings can be large or run the other way; tested in mouse RAW 264.7 cells; further: on the % scale 0 is the no-effect control and ±100 the full control effect; nearly all actives have a fitted effect of over 55% in size
# BCR signal inh: chronic active BCR signaling inhibition. ABC-DLBCL IkBa-CBG/CBR reporter, luminescence ratio, 4 h. Potency, µM (series often up to 46.1 µM), inactives show at the highest dose activity change, negative = inhibition, hits mostly inhibitors. 340,000 compounds, 0.05% hits; active means well fitted inhibition curve with a large enough effect in the signal ratio, with a control signal flat, not every such curve was filed as active; inconclusive means small, poorly fitted or top-dose-only effect, or effect the other way, or a change in a side signal; the % refers to the signal ratio;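 further: plate controls were basal doxycycline-induced cells for no effect and cells given 10 µM MG132 for full effect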
#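 Doxycycline induced both beetle luciferases in TMD8 lymphoma cells; IKK-driven degradation limits the IkappaBalpha-fused green signal, while red luminescence normalises for cell number and nonspecific effects. Compounds tested up to 46 uM, 4 hrs.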
# Active calls of the source: *; i = inactive; ? = inconclusive; · = no result given; [ ] = another dose, or the depositor's remark. Unless noted, the call rests on the fitted dose curve; in most records, active means well fitted curve in the direction sought with a large enough effect; inconclusive means small, poorly fitted or top-dose-only effect, or another doubt; inactive means no such curve, though single readings can be large; an effect the other way counts as inactive or inconclusive. Potency means the concentration at half of the fitted maximal effect.
SMILES,VP16 counter,RORg inh,Mito fusion yeast,a7 integrin act,uPA surface inh,BCR signal inh
O=C(N/N=C/c1cccs1)c1ccc2ncccc2c1,?,11µM*,4%,5%,-2%,?
COCCn1c(=O)c(-c2cc(F)cc(F)c2)nc2cnc(N3CCOCC3)nc21,-1%,-35%,·,·,·,·
CC1CCN(C(=O)CSc2nc(N)c(NC(=O)c3ccccc3)c(=O)[nH]2)CC1,1%,-22%,3%,-28%,5%,1%
CCOCCCNC(=O)C(c1ccc(OC)cc1)N(Cc1ccc2c(c1)OCO2)C(=O)c1ccccc1O (centres undefined),-6%,26%,-10%,14%,-3%,-11%
CC1=C(C)C[C@@]23CCCN2C(=O)CCC[C@H]3C1,-5%[96.6 µM],-24%[96.6 µM],·,·,·,·
CC(OC(=O)CCN1C(=O)C2CC=CCC2C1=O)C(=O)Nc1cccc(C#N)c1 (centres undefined),·,·,0%,15%,3%,4%
Cc1cccc(NC(=S)NCCO)c1C,-5%,-16%,-3%,-12%,1%,1%
COc1ccc(-c2cc(C3CC3)nc3sc(C#N)c(N)c23)cc1,-1%[0.365 µM],-20%,13µM*,10%,5%,?
COc1ccc(NC(=O)N(C(C)C)C2CCN(C(C)=O)CC2)c(OC)c1,·,·,·,·,·,-5%
O=C(NCc1ccccc1)c1cc(-c2cccc(O)c2)on1,0%,-3%,-7%,17%,2.8µM*,-12%
Fc1ccc(C2c3cccn3CCN2C(=S)Nc2cccc(F)c2)cc1 (centres undefined),-66%,10µM*,2%,4%,9%,?
COc1cc2c(cc1OC)C(NC(=O)C(F)(F)F)C/C2=N\O (centres undefined),1%,-23%,?,11µM*,2%,-8%
COc1ccc(NS(=O)(=O)c2cc(NC(=O)C3CC3)ccc2N2CCCCC2)cc1,3%,18%,20%,-21%,-13%,0%
O=C(NCc1ccccn1)Nc1ccc(Cl)cc1Cl,1%,0%,-3%,-8%,0%,10%
CCC(=O)NCc1nc2ccccc2n1Cc1ccccc1F,1%,-1%,-2%,6%,0%,-17%
c1cncc(CNc2nc(-c3ccoc3)nc3ccccc23)c1,6%,4%,·,·,·,·
CCCCNc1c(-c2ccc(-c3ccc(OC)cc3)c(OC)c2)nc2ccccn12,·,·,·,-44%,13µM*,?
Cc1nn2c(NCCCN(C)C)c3c(nc2c1-c1ccccc1)CCCC3,3%,?,-3%,-32%,2%,?
Cc1cc2ccccc2n1CCNC(=O)c1ccccc1,2.5µM*,4.5µM*,0%,10%,8%,10%
S=c1[nH]nc(-c2ccco2)n1-c1ccc(Cl)cc1,-29%,8.9µM*,1%,18%,-3%,-1%
Oc1c(Cl)cc(Cl)cc1C=Nc1ccccc1N1CCCC1,?,16µM*,20%,·,·,4%
Cc1ccc(C)c(-n2c(C)cc(/C=N/NC(=O)c3c(C)nc4cc(C)ccn34)c2C)c1,14µM*,?,-2%,-13%,-5%,9%
COc1cc2cc(/C=C/C(=O)c3ccco3)c(Cl)nc2cc1OC,7.9µM*,?,-2%,-3%,-8%,?
CN1CCC(=O)N(C(CSc2ccc(Br)cc2)c2ccccc2)CC1 (centres undefined),-2%,22%,·,·,·,·
Cc1cc(=O)n2[nH]c(C)c(-c3ccccc3)c2n1,-7%,-43%,0%,32%,3%,0%
SMILES,VP16 counter,RORg inh,Mito fusion yeast,a7 integrin act,uPA surface inh,BCR signal inh
Cc1ccc(NC(=O)Nc2ccc3c(c2)nc(C)n3C)cc1,-24%,-30%,3%,23%,-16%,-1%
O=C(NC(=S)Nc1ccc(N2CCN(C(=O)c3ccccc3)CC2)cc1)c1cccs1,?,5.6µM*,2%,-47%,-11%,?
Cc1ccccc1OCC(=O)NNC=O,-1%,-12%,-3%,9%,8%,0%
CCCCNC(=S)N1CCN(C(c2ccccc2)c2ccccc2)CC1,?,3.2µM*,?,-29%,-4%,?
CN(C)c1ccc(NC(=S)NC(=O)/C=C/c2ccco2)cc1,9%,14µM*,-3%,9%,-7%,-1%
O=c1c2c(nc3c(-c4ccc(Cl)cc4)c[nH]n13)CCC2,?,5µM*,1%,-52%,-10%,?
Cc1nc2ccc(Br)cn2c1C(=O)N/N=C\c1ccccc1Cl,?,7.1µM*,-2%,-8%,20%,-5%
Nc1cc(Nc2ccc(Br)cc2)nc(N)n1,2%,43%,5%,?,-6%,?
COc1ccc(Nc2cc(C)nc3nc(C)nn23)cc1Cl,-7%,11%,-1%,0%,-8%,-22%
Cc1cccc(N2CCN(C(=S)Nc3ccc4nc(N5CCN(C)CC5)cc(C)c4c3)CC2)c1C,4.5µM*,4.5µM*,0%,17%,2%,2%
COc1ccccc1C1c2ccc3ccccc3c2Oc2ncn(CCN(C)C)c(=N)c21 (centres undefined),-27%,10µM*,-5%,-59%,-15%,?
Cc1cc2nc(-c3ccc[nH]c3=O)[nH]c2cc1C,6.3µM*,7.9µM*,-56%,8%,0.89µM*,?
Cc1ccc(NC(=O)C2CCCN2C(=O)c2cccs2)cc1C (centres undefined),·,·,0%,8%,-5%,5%
CC(/C=C/c1ccco1)=N\NC(=O)COc1ccc(C)c(C)c1,8.9µM*,?,16%,6%,3%,-11%
COc1ccc(OC)c(NC(=O)CSC2=Nc3ccccc3C3=NC(CCC(=O)NCc4ccccc4)C(=O)N23)c1 (centres undefined),·,·,·,·,·,1%
COc1ccccc1Cn1c(/C=C/c2ccccc2)nc2ccccc21,22µM*,?,27%,-6%,-6%,3%
COCC(C)NC(=O)CSc1nc2cc(S(=O)(=O)N3CCCCC3)ccc2o1 (centres undefined),·,·,-1%,27%,12%,-3%
Cn1c(=O)c2c(-c3ccccc3)n(-c3ccccc3)cc2n(C)c1=O,·,·,·,-4%,·,·
CC(=O)c1ccc(NC(=O)CCCN2C(=O)/C(=C/C(C)=C/c3ccccc3)SC2=S)cc1,?,11µM*,-1%,2%,-5%,?
CCCn1c(=O)c(C)cn2nc(N)nc12,4%,2%,-14%,·,·,·
CCOc1cc(NC(=S)NCC2CCCO2)c(OCC)cc1NC(=O)c1cccc(C)c1 (centres undefined),11µM*,4.5µM*,-9%,18%,0%,7%

# Bioassay records from PubChem BioAssay.
